In all, about 5,500 compounds went through this assay and about 2,000 (36%) were called active. Not shown: some 18% with an inconclusive outcome. No stated cut-off is given here; in the data, active means normalized growth mostly below about 0.91 (no sharp cut-off); inconclusive means no clear call, values can overlap the other calls; inactive means mostly above about 0.92. This is one part of the list.
Experiment: chemical genetic growth profiling, strain panel (AID 1159580);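 further: tested at 20 µM; growth read once vehicle control cultures reached saturation at 30 °C; 1 = growth at the plate median or of vehicle wells; lower values mean less growth of the strain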
Settings: S. cerevisiae deletion strains, growth OD

Measured: normalized growth

C=CCS(=O)C[C@H](N)C(=O)O (some centres undefined)
inactive: locus YAL021C, strain ccr4, hits give low values 1 | locus YAL026C, strain drs2, hits give low values 1 | locus YAL030W, strain snc1, hits give low values 0.982 | locus YBL061C, strain skt5, hits give low values 1 | locus YBR009C, strain hhf1, hits give low values 1 | locus YBR023C, strain chs3, hits give low values 1 | locus YBR171W, strain sec66, hits give low values 0.982 | locus YBR231C, strain swc5, hits give low values 0.981 | locus YBR279W, strain paf1, hits give low values 0.999 | locus YCL011C, strain gbp2, hits give low values 0.992 | locus YCL016C, strain dcc1, hits give low values 1.02 | locus YCL069W, strain vba3, hits give low values 0.984 | locus YCR088W, strain abp1, hits give low values 0.986 | locus YDL005C, strain med2, hits give low values 1 | locus YDL040C, strain nat1, hits give low values 1.01 | locus YDR001C, strain nth1, hits give low values 1 | locus YDR069C, strain doa4, hits give low values 0.985 | locus YDR137W, strain rgp1, hits give low values 0.97 | locus YDR159W, strain sac3, hits give low values 0.996 | locus YDR195W, strain ref2 0.986 | locus YDR297W, strain sur2, hits give low values 1 | locus YDR334W, strain swr1, hits give low values 1.01 | locus YDR335W, strain msn5, hits give low values 0.991 | locus YDR392W, strain spt3, hits give low values 0.979 | locus YEL003W, strain gim4, hits give low values 1 | locus YEL037C, strain rad23, hits give low values 1.01 | locus YEL061C, strain CIN8 (second series), hits give low values 1.01 | locus YER015W, strain faa2, hits give low values 1 | locus YER016W, strain bim1, hits give low values 0.982 | locus YER111C, strain swi4, hits give low values 1.01 | locus YER155C, strain BEM2 (second series), hits give low values 0.961 | locus YFR010W, strain ubp6, hits give low values 0.998 | locus YGL167C, strain pmr1, hits give low values 0.997 | locus YGL173C, strain kem1, hits give low values 0.999 | locus YGL227W, strain vid30, hits give low values 0.969 | locus YGL240W, strain doc1, hits give low values 0.994 | locus YGL253W, strain hxk2, hits give low values 1 | locus YHR013C, strain ard1, hits give low values 0.981 | locus YHR027C, strain rpn1, hits give low values 0.994 | locus YHR030C, strain SLT2, hits give low values 1.02 | locus YHR079C, strain IRE1, hits give low values 1.01 | locus YHR142W, strain chs7, hits give low values 1.02 | locus YJL092W, strain hpr5, hits give low values 0.999 | locus YJL095W, strain BCK1 (second series), hits give low values 0.998 | locus YJL095W, strain BCK1, hits give low values 1.03 | locus YJL115W, strain asf1, hits give low values 0.992 | locus YJL129C, strain trk1, hits give low values 0.997 | locus YJL154C, strain vps35, hits give low values 0.995 | locus YJL164C, strain tpk1, hits give low values 0.997 | locus YJL166W, strain qcr8, hits give low values 0.991 | locus YJL187C, strain SWE1, hits give low values 0.998 | locus YJR066W, strain TOR1, hits give low values 0.952 | locus YKL160W, strain elf1, hits give low values 1 | locus YKR026C, strain gcn3, hits give low values 0.984 | locus YKR091W, strain srl3, hits give low values 0.986 | locus YLL001W, strain dnm1, hits give low values 1.01 | locus YLL026W, hits give low values 0.994 | locus YLL041C, strain sdh2, hits give low values 0.995 | locus YLR027C, strain aat2, hits give low values 1 | locus YLR113W, strain HOG1, hits give low values 1.02 | locus YLR221C, strain rsa3, hits give low values 1 | locus YLR258W, strain gsy2, hits give low values 0.987 | locus YLR262C, strain YPT6 (second series), hits give low values 0.987 | locus YLR320W, strain mms22, hits give low values 1 | locus YLR342W, strain FKS1, hits give low values 0.996 | locus YLR357W, strain rsc2, hits give low values 0.961 | locus YLR370C, strain arc18, hits give low values 0.995 | locus YLR384C, strain iki3, hits give low values 0.994 | locus YML120C, strain ndi1, hits give low values 0.992 | locus YMR058W, strain fet3, hits give low values 0.998 | locus YMR125W, strain sto1, hits give low values 0.991 | locus YMR129W, hits give low values 0.976 | locus YMR205C, strain PFK2, hits give low values 1.01 | locus YMR231W, strain pep5, hits give low values 0.998 | locus YNL071W, strain lat1, hits give low values 0.988 | locus YNL183C, strain NPR1, hits give low values 0.971 | locus YNL209W, strain ssb2, hits give low values 0.985 | locus YNL248C, strain rpa49, hits give low values 1 | locus YNL322C, strain KRE1 (second series), hits give low values 0.98 | locus YNR049C, strain mso1, hits give low values 0.997 | locus YOR001W, strain rrp6, hits give low values 1.01 | locus YOR070C, strain gyp1, hits give low values 1 | locus YOR080W, strain dia2, hits give low values 1.01 | locus YOR083W, strain WHI5, hits give low values 0.962 | locus YOR106W, strain vam3, hits give low values 1 | locus YOR231W, strain MKK1, hits give low values 1.01 | locus YOR265W, strain rbl2, hits give low values 1.01 | locus YOR270C, strain vph1, hits give low values 1.02 | locus YOR290C, strain snf2, hits give low values 1 | locus YPL051W, strain arl3, hits give low values 0.983 | locus YPL078C, strain atp4, hits give low values 1.02 | locus YPL106C, strain sse1, hits give low values 0.929 | locus YPL240C, strain hsp82, hits give low values 0.983 | locus YPL256C, strain CLN2, hits give low values 1.02

Source: PubChem BioAssay AID1159580 (chemical genetic matrix, 2015)
